The subject of one assay is Staphylococcus aureus. Particulars: Concentration 32 ug.mL-1;; ASSAY_TEST Inhibition of Bacterial Growth; detection method Absorption (OD600); MEDIA CAMHB; plate type 384well; NBS; CORNING #3640; time 18 hr.
A further assay deals with Escherichia coli. Particulars: Concentration 32 ug.mL-1;; ASSAY_TEST Inhibition of Bacterial Growth; detection method Absorption (OD600); MEDIA CAMHB; plate type 384well; NBS; CORNING #3640; time 18 hr.

Results with a measured potency or affinity are listed apart.

3 molecules from ChEMBL document CHEMBL4513146, “CO-ADD screening of Karazin Kharkiv National University (Ukraine) compounds” can be followed below.

For orientation: Inhibition means the relative decrease from the control value, in per cent.

Take `CCOc1ccc(NC(=O)Cn2nc3c(N4CCCC4)nccn3c2=O)cc1`: the Inhibition in the assay on Staphylococcus aureus is listed as 0.84%; in the assay with Escherichia coli it was -1.53%.
For `CCc1ccc(NC(=O)Cn2nc3cc(C)nc(Nc4ccc(F)c(C)c4)n3c2=O)cc1`, in that order: 4.65% and -6.45%.
Regarding `Cc1ccc(NC(=O)CSc2nnc3c(=O)n(-c4ccccc4)ccn23)c(C)c1`, the Inhibition in the assay on Staphylococcus aureus is listed as 7.2%; in the assay on Escherichia coli it was -16.98%.
